An excerpt weighted towards active compounds, which were near 6.9% of everything screened.
Vif-APOBEC3F blk: qHTS for Inhibitors of Vif-A3F Interactions: qHTS; HeLa A3F-eYFP + Vif (tagged APOBEC3F with the HIV-1 protein that degrades it), YFP fluorescence increase; Potency, µM (top dose mostly 46.1 µM), for inactives: at the highest dose activity, negative = active; actives 0.2% (n = 390,000); AID 602313, 2012; note: potency is the fitted concentration of half-maximal effect; % of control where 0% means no effect; nearly all actives have a fitted effect of over 65% in size
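HeLa cells stably expressing A3F-eYFP plus Vif, plated and incubated overnight at 37 deg C, then exposed to compounds overnight at 37 deg C. Blocked degradation read as raised yellow fluorescence (Ex 488/Em 500-530).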
Vif-A3G inh: qHTS for Inhibitors of Vif-A3G Interactions: qHTS; DNA dC->dU-editing enzyme APOBEC-3G (Homo sapiens), Q9HC16; HeLa A3G-eYFP + Vif (tagged APOBEC3G with the HIV-1 protein that degrades it), YFP fluorescence, overnight; actives 0.076% (n = 410,000); Potency, µM (titrated, usually from 46.1 µM), without a hit: at the top dose activity, negative = active, actives largely listed as inhibitors; note: potency is the fitted concentration of half-maximal effect; % is set by controls: 0 for no effect and ±100 for the full control effect; nearly all actives have a fitted effect of over 60% in size
Target sequence (Q9HC16 whole entry, looked up): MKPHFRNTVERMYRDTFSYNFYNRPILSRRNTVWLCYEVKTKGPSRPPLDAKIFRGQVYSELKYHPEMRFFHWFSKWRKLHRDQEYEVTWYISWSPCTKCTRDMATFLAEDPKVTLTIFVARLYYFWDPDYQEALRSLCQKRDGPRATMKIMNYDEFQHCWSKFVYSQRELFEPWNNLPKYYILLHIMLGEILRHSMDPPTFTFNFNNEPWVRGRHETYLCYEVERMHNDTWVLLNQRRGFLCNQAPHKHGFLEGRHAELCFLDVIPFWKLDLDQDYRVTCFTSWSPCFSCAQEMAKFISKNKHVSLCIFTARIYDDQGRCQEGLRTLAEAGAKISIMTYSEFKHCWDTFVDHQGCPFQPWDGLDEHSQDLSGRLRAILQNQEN
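HeLa cells stably expressing Vif and C-terminally eYFP-tagged A3G, seeded overnight at 37 deg C, then exposed to compound by pintool overnight at 37 deg C. Rise in yellow fluorescence (Ex 488/Em 500-530, Acumen) marks blocked Vif-driven A3G degradation.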
Giardia killer: Small Molecules that selectively kill Giardia lamblia: qHTS | Giardia lamblia trophozoite viability | activity change, % at 7.66 µM, hits read low | actives 0.15% (n = 340,000); in the data active = activity change below about -80%; inconclusive = between about -30% and that limit;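 note: parasites exposed to compound for two days anaerobically before the ATP read; % is set by controls: 0 for no effect and ±100 for the full control effect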
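Giardia lamblia trophozoites (100 cells/well) were incubated with compounds for 48 h at 37 deg C under anaerobic conditions. Viability was read as ATP content by one-step luminescence after 15-30 min at room temperature.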
SW480 rereplic: A quantitative high throughput screen for small molecules that induce DNA re-replication in SW480 colon adenocarcinoma cells | SW480 DNA re-replication, Hoechst DNA content imaging, 48 h | actives 1.8% (n = 340,000) | Potency, µM (titrated, usually from 46.1 µM), inactives show at the top dose re-replication activation, most hits filed as activators; note: potency is the fitted concentration of half-maximal effect; % of control where 0% means no effect; nearly all actives have a fitted effect of over 55% in size
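Per well, 250 cells were exposed to pinned compound for 48 hr. Nuclear DNA was visualised with Hoechst (40 min, 37 C) and total object intensity recorded by fluorescence scanning.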
MCF10A rerep: A quantitative high throughput screen for small molecules that induce DNA re-replication in MCF 10a normal breast cells | MCF 10A DNA re-replication, Hoechst nuclear intensity, 48 h | Potency, µM (titrated, usually from 46.1 µM), for inactives: at the top dose activity, positive = re-replication, hits mostly activators | actives 2.9% (n = 350,000) | AID 624296, 2012; note: potency is the fitted concentration of half-maximal effect; % of control where 0% means no effect; nearly all actives have a fitted effect of over 50% in size
IL1B secr inh: qHTS for Inhibitors of Inflammasome Signaling: IL-1-beta AlphaLISA Primary Screen | actives 4.7% (n = 360,000) | activity change, % at 57.5 µM | THP-1 LPS/ATP IL-1B secretion, AlphaLISA, 16 h; hits give low values | AID 743279, 2014; in the data active = activity change below about -50%; inconclusive = mostly about -30% to -49%; note: % is set by controls: 0 for no effect and ±100 for the full control effect
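Secreted IL-1B measured by AlphaLISA bead assay after 16 h compound exposure of THP-1 cells; compounds (final up to 57.5 uM) added 1 h before LPS (250 ng/mL) and ATP (1.25 mM) stimulation; lower signal means less secretion.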
Active calls of the source: *. Unless noted, calls come from the whole dose curve; as a rule, active = well fitted curve in the direction sought with a large enough effect; inconclusive = small, poorly fitted or top-dose-only effect, or another doubt; inactive = no such curve, though single readings can be large; an effect the other way counts as inactive or inconclusive.

Results for CCN(CC(=O)NCc1ccc(Cl)cc1)C(=O)CSCC(=O)Nc1ccc(C)cc1 ?
Vif-APOBEC3F blk: 5%; Vif-A3G inh: -4%; Giardia killer: 1; SW480 rereplic: 3%; MCF10A rerep: 12%; IL1B secr inh: -93*

How did CC(=O)C1=C(O)CC(c2ccccc2)CC1=NCCc1ccccc1 (centres undefined) do in these assays?
Vif-APOBEC3F blk: -2%; Vif-A3G inh: 1%; Giardia killer: 4; SW480 rereplic: 0%; MCF10A rerep: 3%; IL1B secr inh: inconclusive

How did CCn1nc(C)c(CCN(C)C(=O)Nc2cc(Cl)c(OC)cc2OC)c1C do in these assays?
Vif-APOBEC3F blk: 4%; Vif-A3G inh: 3%

Results for COc1ccc(OC)c(C2CC(=O)Nc3c2c(=O)[nH]c2nc4ccccc4n32)c1 (centres undefined) ?
Vif-APOBEC3F blk: 1%; Vif-A3G inh: 1%

What do the screens show for `Cc1[nH]nc2c1C(c1ccsc1C)C(C#N)=C(N)O2` (centres undefined)?
Vif-APOBEC3F blk: -2%; Vif-A3G inh: -16%; Giardia killer: -8; SW480 rereplic: 2%; MCF10A rerep: 0%; IL1B secr inh: inconclusive

Results for COc1ccccc1Oc1ccc(S(=O)(=O)N2CCOCC2)cc1S(=O)(=O)N1CCOCC1 ?
Vif-APOBEC3F blk: -6%; Vif-A3G inh: -2%; Giardia killer: 0; SW480 rereplic: -5%; MCF10A rerep: -13%; IL1B secr inh: -17

How did Cc1[nH]nc2c1C(c1ccc(F)cc1)C(C#N)=C(N)O2 (centres undefined) do in these assays?
Vif-APOBEC3F blk: -2%; Vif-A3G inh: -8%; Giardia killer: 19; SW480 rereplic: -1%; MCF10A rerep: 0%; IL1B secr inh: -28

What do the screens show for `O=S(=O)(Cc1cc(Cl)nc(-c2ccccc2)n1)c1ccccc1`?
Vif-APOBEC3F blk: -2%; Vif-A3G inh: -7%; Giardia killer: -5; SW480 rereplic: inconclusive; MCF10A rerep: 21µM*; IL1B secr inh: -70*

What do the screens show for `Cc1[nH]nc2c1C(c1ccc(-c3ccccc3C#N)o1)C(C#N)=C(N)O2` (centres undefined)?
Vif-APOBEC3F blk: -7%; Vif-A3G inh: -10%; Giardia killer: 18; SW480 rereplic: -14%; MCF10A rerep: -5%; IL1B secr inh: -56*

Results for Cc1ccc(-c2cc(C(=O)NN=C3CCCC3)c3ccccc3n2)cc1 ?
Vif-APOBEC3F blk: -4%; Vif-A3G inh: -7%; Giardia killer: -5; SW480 rereplic: -4%; MCF10A rerep: 1%; IL1B secr inh: -3

What do the screens show for `CCn1nc(NC(=O)c2ccncc2)c2cc3cc(C)ccc3nc21`?
Vif-APOBEC3F blk: 6%; Vif-A3G inh: -7%; Giardia killer: -2; SW480 rereplic: inconclusive; MCF10A rerep: 8.2µM*; IL1B secr inh: inconclusive

How did Cc1ccc(S(=O)(=O)N(Cc2cc3ccccc3[nH]c2=O)c2cccc(C)c2)cc1 do in these assays?
Vif-APOBEC3F blk: -13%; Vif-A3G inh: 0%; Giardia killer: -10; SW480 rereplic: 4.1µM*; MCF10A rerep: inconclusive; IL1B secr inh: 18

What do the screens show for `Cc1cccc(CSCCNC(=O)C2CCN(S(=O)(=O)Cc3ccccc3)CC2)c1`?
Vif-APOBEC3F blk: 2%; Vif-A3G inh: 4%

What do the screens show for `O=C1ON=C(c2ccccc2)/C1=C/c1ccc(O)c(O)c1`?
Vif-APOBEC3F blk: -7%; Vif-A3G inh: 0%; Giardia killer: -22; SW480 rereplic: -5%; MCF10A rerep: 24%; IL1B secr inh: 0

How did CCOc1c(Br)cc(/C=C2/SC(=O)N(CC(=O)N3CCCC3)C2=O)cc1OC do in these assays?
Vif-APOBEC3F blk: -4%; Vif-A3G inh: 0%; Giardia killer: 7; SW480 rereplic: 8%; MCF10A rerep: -6%; IL1B secr inh: 5

What do the screens show for `CN(C)Cc1ccccc1C(O)(c1ccccc1)c1ccccc1`?
Vif-APOBEC3F blk: 0%; Vif-A3G inh: -5%; Giardia killer: -2; SW480 rereplic: -1%; MCF10A rerep: 0%; IL1B secr inh: -71*

Results for CN(C)c1ccc(Nc2nc(N)c3ccccc3n2)cc1 ?
Vif-APOBEC3F blk: 22%; Vif-A3G inh: -1%; Giardia killer: inconclusive; SW480 rereplic: -4%; MCF10A rerep: -22%; IL1B secr inh: -96*

How did O=C(/C=C/c1ccccc1)Nc1cccnc1 do in these assays?
Vif-APOBEC3F blk: -1%; Vif-A3G inh: 2%; Giardia killer: -22; SW480 rereplic: -7%; MCF10A rerep: -4%; IL1B secr inh: -6

Results for COc1cccc(N/C(SCc2cccc([N+](=O)[O-])c2)=C(/C#N)C(N)=O)c1 ?
Vif-APOBEC3F blk: inconclusive; Vif-A3G inh: -27%; Giardia killer: 2; SW480 rereplic: inconclusive; MCF10A rerep: inconclusive; IL1B secr inh: -102*

What do the screens show for `CC(C)(C)C(=O)/C(C#N)=C/c1cccs1`?
Vif-APOBEC3F blk: -10%; Vif-A3G inh: 0%; Giardia killer: -14; SW480 rereplic: -1%; MCF10A rerep: -5%; IL1B secr inh: -18

Results for O=C(CN1CCC(n2nnc3cc(F)ccc32)CC1)N1CCc2ccccc2C1 ?
Vif-APOBEC3F blk: -8%; Vif-A3G inh: 1%; Giardia killer: 8; SW480 rereplic: inconclusive; MCF10A rerep: 5.2µM*; IL1B secr inh: -62*

What do the screens show for `O=S(=O)(c1cnc(Cl)c(Br)c1)N1CCc2ccccc21`?
Vif-APOBEC3F blk: -7%; Vif-A3G inh: -16%; Giardia killer: -24; SW480 rereplic: inconclusive; MCF10A rerep: inconclusive; IL1B secr inh: -103*

What do the screens show for `COc1ccc(N=c2nc(-c3ccccc3)n(-c3ccc(C)cc3)s2)cc1`?
Vif-A3G inh: 3%; Giardia killer: 12

What do the screens show for `C=C(C)Cn1c(SCC(=O)Nc2ccccc2C)nc2sc3c(c2c1=O)CCCC3`?
Vif-APOBEC3F blk: -9%; Vif-A3G inh: 3%

What do the screens show for `O=C1c2ccccc2NC(c2ccccc2OCc2ccccc2)N1Cc1ccco1` (centres undefined)?
Vif-A3G inh: 2%; Giardia killer: -21

Results for C=CCNC(=S)N/N=C/c1ccc(C(F)(F)F)cc1 ?
Vif-APOBEC3F blk: -20%; Vif-A3G inh: -2%; Giardia killer: -15; SW480 rereplic: 58%; MCF10A rerep: 22%; IL1B secr inh: -56*

Results for Cc1ccc(S(=O)(=O)N2CCN(Cc3ccccc3Cl)CC2)cc1 ?
Vif-APOBEC3F blk: -3%; Vif-A3G inh: -2%
